# Measured values taken from PMC5540273 (PLoS ONE, 2017).
# Columns and labels:
# Details in all cases: concentration: 1 μM, replicates: in singlicate; n = 1
# [1] = test system: PIK3C2G
# [2] = test system: PIK3CA
# [3] = test system: PIK3CB
# [4] = test system: PIK3CD
# [5] = test system: PIK3CG
# [6] = test system: T1, PIK4CB
# T1 construct: gene PI4KB
# [7] = test system: PIKFYVE
# [8] = test system: PIM1
# [9] = test system: PIM2
# [10] = test system: PIM3
# 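Further: KINOMEscan kinase panel screen.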
structure (smiles),measurement,setting,value
O=c1[nH]cc(-c2ccc(N3CCOCC3)cc2)c2sc(-c3cn[nH]c3)cc12 [GSK2276055],%Inh,[1],0%
same,%Inh,[2],21%
same,%Inh,[3],11%
same,%Inh,[4],3%
same,%Inh,[5],21%
same,%Inh,[6],8%
same,%Inh,[7],31%
same,%Inh,[8],77%
same,%Inh,[9],51%
same,%Inh,[10],67%
COc1cc(Nc2nccc(-c3c(-c4cccc(NC(=O)c5c(F)cccc5F)c4)nn4ncccc34)n2)cc(OC)c1OC [GSK327238],%Inh,[1],0%
same,%Inh,[2],2%
same,%Inh,[3],3%
same,%Inh,[4],0%
same,%Inh,[5],6%
same,%Inh,[6],0%
same,%Inh,[7],0%
same,%Inh,[8],0%
same,%Inh,[9],0%
same,%Inh,[10],0%
Oc1cc(Nc2ccnc3cc(I)ccc23)ccc1F [GW552771],%Inh,[1],0%
same,%Inh,[2],0%
same,%Inh,[3],0%
same,%Inh,[4],19%
same,%Inh,[5],0%
same,%Inh,[6],20%
same,%Inh,[7],13%
same,%Inh,[8],8%
same,%Inh,[9],0%
same,%Inh,[10],0%
COc1cc(Nc2nccc(-c3c(-c4cccc(NC(=O)c5c(F)cccc5F)c4)nn4ccccc34)n2)cc(OC)c1OC [GSK323521],%Inh,[1],9%
same,%Inh,[2],4%
same,%Inh,[3],16%
same,%Inh,[4],0%
same,%Inh,[5],9%
same,%Inh,[6],11%
same,%Inh,[7],0%
same,%Inh,[8],17%
same,%Inh,[9],0%
same,%Inh,[10],5%
O=C(NC1CCN(c2ccnc(Nc3ccc(F)cc3)n2)C1)c1cc2ccccc2s1 (stereo not drawn) [GSK1379716],%Inh,[1],0%
same,%Inh,[2],0%
same,%Inh,[3],0%
same,%Inh,[4],0%
same,%Inh,[5],0%
same,%Inh,[6],0%
same,%Inh,[7],4%
same,%Inh,[8],20%
same,%Inh,[9],0%
same,%Inh,[10],11%
O=C(Nc1ccccc1F)NC1CCN(c2ccnc(Nc3ccc(F)cc3)n2)CC1 [GSK1379800],%Inh,[1],0%
same,%Inh,[2],1%
same,%Inh,[3],0%
same,%Inh,[4],0%
same,%Inh,[5],3%
same,%Inh,[6],0%
same,%Inh,[7],0%
same,%Inh,[8],0%
same,%Inh,[9],0%
same,%Inh,[10],0%
CN1CCN(Cc2cccc(-c3ccc4c(Nc5ccc(Oc6ccccc6)cc5)ccnc4c3)c2)CC1 [GW578342],%Inh,[1],0%
same,%Inh,[2],0%
same,%Inh,[3],0%
same,%Inh,[4],30%
same,%Inh,[5],1%
same,%Inh,[6],0%
same,%Inh,[7],16%
same,%Inh,[8],0%
same,%Inh,[9],0%
same,%Inh,[10],0%
COc1cc(Nc2ncc3c(C)nc(-c4cc5ccccc5[nH]4)n3n2)cc(OC)c1OC [GW869516],%Inh,[1],0%
same,%Inh,[2],0%
same,%Inh,[3],0%
same,%Inh,[4],0%
same,%Inh,[5],30%
same,%Inh,[6],0%
same,%Inh,[7],0%
same,%Inh,[8],4%
same,%Inh,[9],0%
same,%Inh,[10],0%
CC(C)(C)c1ccc2nccc(Nc3cccc(O)c3)c2c1 [GW856795],%Inh,[1],25%
same,%Inh,[2],0%
same,%Inh,[3],0%
same,%Inh,[4],3%
same,%Inh,[5],33%
same,%Inh,[6],0%
same,%Inh,[7],42%
same,%Inh,[8],7%
same,%Inh,[9],0%
same,%Inh,[10],0%
Cc1cccc(Nc2nc(N[C@H]3CCNC3)ncc2C(N)=O)c1.Cl [GSK2197149],%Inh,[1],0%
same,%Inh,[2],0%
same,%Inh,[3],0%
same,%Inh,[4],0%
same,%Inh,[5],0%
same,%Inh,[6],8%
same,%Inh,[7],0%
same,%Inh,[8],28%
same,%Inh,[9],68%
same,%Inh,[10],76%
Clc1ccc(-c2nn3ncccc3c2-c2ccnc(Nc3ccc4c(c3)OCCO4)n2)cc1 [GW829116],%Inh,[1],0%
same,%Inh,[2],0%
same,%Inh,[3],0%
same,%Inh,[4],0%
same,%Inh,[5],0%
same,%Inh,[6],0%
same,%Inh,[7],25%
same,%Inh,[8],13%
same,%Inh,[9],6%
same,%Inh,[10],0%
Cn1cc(-c2[nH]c3cc(NC(=O)[C@H](N)C4CCCCC4)cc4c3c2C=NNC4=O)cn1,%Inh,[1],0%
same,%Inh,[2],0%
same,%Inh,[3],9%
same,%Inh,[4],6%
same,%Inh,[5],0%
same,%Inh,[6],0%
same,%Inh,[7],1%
same,%Inh,[8],39%
same,%Inh,[9],0%
same,%Inh,[10],46%
Nc1n[nH]c2cnc(-c3ccccc3)cc12 [SB-642124],%Inh,[1],0%
same,%Inh,[2],0%
same,%Inh,[3],0%
same,%Inh,[4],0%
same,%Inh,[5],0%
same,%Inh,[6],14%
same,%Inh,[7],0%
same,%Inh,[8],38%
same,%Inh,[9],0%
same,%Inh,[10],13%
O=C(Nc1cccc(-c2nn3ccccc3c2-c2ccnc(Nc3cccc(C(F)(F)F)c3)n2)c1)c1c(F)cccc1F [GSK292658],%Inh,[1],22%
same,%Inh,[2],0%
same,%Inh,[3],0%
same,%Inh,[4],0%
same,%Inh,[5],0%
same,%Inh,[6],8%
same,%Inh,[7],1%
same,%Inh,[8],0%
same,%Inh,[9],0%
same,%Inh,[10],0%
Nc1ncc(-c2cccnc2)c2scc(-c3ccc4c(c3)CCN4C(=O)Cc3ccccc3)c12 [GSK683281],%Inh,[1],0%
same,%Inh,[2],0%
same,%Inh,[3],0%
same,%Inh,[4],0%
same,%Inh,[5],0%
same,%Inh,[6],0%
same,%Inh,[7],0%
same,%Inh,[8],0%
same,%Inh,[9],0%
same,%Inh,[10],0%
CCCCc1nn2ncccc2c1-c1ccnc(Nc2ccc(N3CCN(C)CC3)cc2)n1 [GW684941],%Inh,[1],0%
same,%Inh,[2],0%
same,%Inh,[3],0%
same,%Inh,[4],41%
same,%Inh,[5],0%
same,%Inh,[6],74%
same,%Inh,[7],51%
same,%Inh,[8],0%
same,%Inh,[9],0%
same,%Inh,[10],0%
Cl.NC(=O)c1cccc(Nc2nccc(Nc3ccc(Oc4c(Cl)cccc4Cl)c(Cl)c3)n2)c1 [GW659009],%Inh,[1],0%
same,%Inh,[2],0%
same,%Inh,[3],0%
same,%Inh,[4],4%
same,%Inh,[5],0%
same,%Inh,[6],0%
same,%Inh,[7],0%
same,%Inh,[8],13%
same,%Inh,[9],0%
same,%Inh,[10],4%
CC(C)c1nc(-c2cccc(NS(=O)(=O)c3c(F)cccc3F)c2F)c(-c2ccnc(Nc3ccc(N4CCOCC4)nc3)n2)s1 [GSK2008607],%Inh,[1],0%
same,%Inh,[2],6%
same,%Inh,[3],0%
same,%Inh,[4],0%
same,%Inh,[5],0%
same,%Inh,[6],0%
same,%Inh,[7],31%
same,%Inh,[8],11%
same,%Inh,[9],0%
same,%Inh,[10],0%
FC(F)(F)c1ccc(/C=C/c2cncnc2Nc2ccc3[nH]c(Cc4ccccc4)nc3c2)cc1 [GW709199],%Inh,[1],0%
same,%Inh,[2],0%
same,%Inh,[3],0%
same,%Inh,[4],0%
same,%Inh,[5],0%
same,%Inh,[6],0%
same,%Inh,[7],8%
same,%Inh,[8],0%
same,%Inh,[9],22%
same,%Inh,[10],0%
c1ccc(-c2cnc3nccnn23)cc1 [AH20685],%Inh,[1],0%
same,%Inh,[2],0%
same,%Inh,[3],0%
same,%Inh,[4],0%
same,%Inh,[5],0%
same,%Inh,[6],0%
same,%Inh,[7],0%
same,%Inh,[8],0%
same,%Inh,[9],0%
same,%Inh,[10],9%
COc1cccc(C(=O)Nc2cccc(Oc3ccc4nc(NC(=O)C5CC5)cn4n3)c2)c1,%Inh,[1],1%
same,%Inh,[2],0%
same,%Inh,[3],0%
same,%Inh,[4],0%
same,%Inh,[5],0%
same,%Inh,[6],0%
same,%Inh,[7],0%
same,%Inh,[8],9%
same,%Inh,[9],11%
same,%Inh,[10],17%
COc1ccc(Nc2nccc(N3CCC(NC(=O)Nc4cccc(OC)c4)C3)n2)cc1 (stereo not drawn) [GSK1379742],%Inh,[1],0%
same,%Inh,[2],0%
same,%Inh,[3],0%
same,%Inh,[4],0%
same,%Inh,[5],0%
same,%Inh,[6],1%
same,%Inh,[7],0%
same,%Inh,[8],0%
same,%Inh,[9],0%
same,%Inh,[10],3%
Cl.c1ccc(-c2ccc3c(Nc4ccc5[nH]ncc5c4)ccnc3c2)nc1 [GW440137],%Inh,[1],0%
same,%Inh,[2],6%
same,%Inh,[3],0%
same,%Inh,[4],2%
same,%Inh,[5],5%
same,%Inh,[6],0%
same,%Inh,[7],7%
same,%Inh,[8],0%
same,%Inh,[9],0%
same,%Inh,[10],9%
Cc1ccc(S(=O)(=O)Nc2ccc(Nc3nccc(Nc4cccc5[nH]ncc45)n3)cc2)cc1 [GSK581271],%Inh,[1],0%
same,%Inh,[2],0%
same,%Inh,[3],0%
same,%Inh,[4],0%
same,%Inh,[5],5%
same,%Inh,[6],77%
same,%Inh,[7],0%
same,%Inh,[8],11%
same,%Inh,[9],0%
same,%Inh,[10],0%
COc1cccc(-c2ccc3c(NC(=O)C4CC4)n[nH]c3n2)c1 [SB-710903],%Inh,[1],0%
same,%Inh,[2],0%
same,%Inh,[3],0%
same,%Inh,[4],9%
same,%Inh,[5],0%
same,%Inh,[6],0%
same,%Inh,[7],27%
same,%Inh,[8],12%
same,%Inh,[9],0%
same,%Inh,[10],0%
Cn1cc(-c2ccc3c(c2)CCN3C(=O)Cc2cccc(F)c2)c2c(N)ncnc21 [GSK2603358],%Inh,[1],0%
same,%Inh,[2],3%
same,%Inh,[3],0%
same,%Inh,[4],28%
same,%Inh,[5],30%
same,%Inh,[6],0%
same,%Inh,[7],11%
same,%Inh,[8],0%
same,%Inh,[9],0%
same,%Inh,[10],0%
COc1cc(Nc2nccc(N3CCC(NC(=O)Nc4cccc(C(C)=O)c4)C3)n2)cc(OC)c1OC (stereo not drawn) [GSK1379753],%Inh,[1],0%
same,%Inh,[2],5%
same,%Inh,[3],0%
same,%Inh,[4],46%
same,%Inh,[5],20%
same,%Inh,[6],78%
same,%Inh,[7],0%
same,%Inh,[8],0%
same,%Inh,[9],0%
same,%Inh,[10],0%
CNC(=O)c1ccccc1Nc1nc(Nc2ccc(N3CCOCC3)cc2)ncc1Cl.Cl [GSK1576028],%Inh,[1],0%
same,%Inh,[2],15%
same,%Inh,[3],50%
same,%Inh,[4],29%
same,%Inh,[5],31%
same,%Inh,[6],56%
same,%Inh,[7],53%
same,%Inh,[8],45%
same,%Inh,[9],0%
same,%Inh,[10],55%
Fc1ccc(-c2ncn(C3CCNCC3)c2-c2ccnc(Oc3ccc(-c4ccccc4)cc3)n2)cc1 [SB-245391],%Inh,[1],39%
same,%Inh,[2],40%
same,%Inh,[3],40%
same,%Inh,[4],73%
same,%Inh,[5],39%
same,%Inh,[6],31%
same,%Inh,[7],15%
same,%Inh,[8],23%
same,%Inh,[9],4%
same,%Inh,[10],16%
COCCOCCOc1cc2ncc3c4ccc(C#N)cc4[nH]c3c2cc1OC,%Inh,[1],12%
same,%Inh,[2],0%
same,%Inh,[3],0%
same,%Inh,[4],0%
same,%Inh,[5],0%
same,%Inh,[6],0%
same,%Inh,[7],47%
same,%Inh,[8],29%
same,%Inh,[9],94%
same,%Inh,[10],49%
COC(=O)Nc1nc2cc(Oc3ccc(NC(=O)Nc4cc(C(F)(F)F)ccc4F)cn3)ccc2[nH]1.Cl.Cl [GW681170],%Inh,[1],0%
same,%Inh,[2],0%
same,%Inh,[3],5%
same,%Inh,[4],0%
same,%Inh,[5],0%
same,%Inh,[6],0%
same,%Inh,[7],0%
same,%Inh,[8],9%
same,%Inh,[9],0%
same,%Inh,[10],0%
C[C@@H]1CC[C@@H](C(=O)Nc2ccccc2)CN1c1cc(-c2ccc3c(N)n[nH]c3c2)nc(N)n1 [GSK2286062],%Inh,[1],0%
same,%Inh,[2],0%
same,%Inh,[3],0%
same,%Inh,[4],0%
same,%Inh,[5],2%
same,%Inh,[6],0%
same,%Inh,[7],0%
same,%Inh,[8],31%
same,%Inh,[9],0%
same,%Inh,[10],4%
Cl.Cl.NCC(C(=O)Nc1cc(Br)c(-c2ccnc3[nH]ccc23)s1)c1ccccc1 (stereo not drawn) [GSK1269851],%Inh,[1],0%
same,%Inh,[2],0%
same,%Inh,[3],0%
same,%Inh,[4],0%
same,%Inh,[5],0%
same,%Inh,[6],9%
same,%Inh,[7],0%
same,%Inh,[8],19%
same,%Inh,[9],0%
same,%Inh,[10],0%
